Source: PubChem BioAssay (National Center for Advancing Translational Sciences (NCATS))
SARS PLpro yeast = qHTS of Yeast-based Assay for SARS-CoV PLP | AID 485353, 2010 | S. cerevisiae expressing SARS-CoV PLpro, growth rescue | Potency, µM (series often up to 32.9 µM), inactives show top-dose activity, positive = growth rescue, most hits filed as activators | 330,000 compounds, 0.19% hits; calls by dose curve; note: potency is the fitted concentration of half-maximal effect; 0% is about no effect; nearly all actives have a fitted effect of over 55% in size
AMA1-RON2 inh = qHTS for Inhibitors of AMA1-RON; Towards Development of Antimalarial Drug Lead: Primary Screen. AlphaScreen AMA1-biotinylated RON2 peptide binding. Potency, µM (highest dose often 58.2 µM), inactives show at the top dose activity change, negative = inhibition, actives largely listed as inhibitors. 360,000 compounds, 0.2% hits. AID 720542, 2013;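 note: potency is the fitted concentration of half-maximal effect; 0% = vehicle wells and -100% = peptide control; nearly all actives have a fitted effect of over 45% in size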
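AMA1 (3D7) with his tag at 25 nM final met compounds first, then biotinylated RON2 peptide at 25 nM; detection used donor plus acceptor beads, 10 µg/mL apiece, read by AlphaScreen after 30 min at room temperature.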
CHX counter = Cycloheximide Counterscreen for Small Molecule Inhibitors of Shiga Toxin. AID 2314, 2010. 300,000 compounds, 12% hits. cell reporter, cycloheximide protein synthesis inhibition counterscreen. max response, %; in the data active = max response mostly above about 13%, no sharp cut-off; inactive = mostly below about 14%; note: read at 38.3 µM for the half of the compounds with a filed dose; 0% is about no effect
Pf growth 48h = Primary qHTS for delayed death inhibitors of the malarial parasite plastid, 48 hour incubation; P. falciparum luciferase growth in erythrocytes, 48 h; Potency, µM (series often up to 28.7 µM), inactives show at the top dose activity change, negative = inhibition, most hits filed as inhibitors; 310,000 compounds, 5.9% hits; note: potency is the fitted concentration of half-maximal effect; % is set by controls: 0 for no effect and ±100 for the full control effect
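Here the parasites carry a stable luciferase gene and grow inside erythrocytes in Albumax-based RPMI medium with compound for one erythrocytic cycle. Activity is scored as loss of luminescent signal.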
Pf growth 96h = Primary qHTS for delayed death inhibitors of the malarial parasite plastid, 96 hour incubation | 320,000 compounds, 6.9% hits | Potency, µM (titrated, usually from 28.7 µM), without a hit: at the top dose activity change, negative = inhibition, usual class: inhibitors | P. falciparum luciferase reporter growth, 96 h; note: potency is the fitted concentration of half-maximal effect; % is set by controls: 0 for no effect and ±100 for the full control effect
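96 h incubation, 37 C, 5% CO2, of luciferase-reporter P. falciparum-infected RBCs (2% hematocrit, 0.05% parasitemia final) with test compounds; endpoint luminescence.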
Shiga inhibitor = A qHTS for Small Molecule Inhibitors of Shiga Toxin; inhibition, % at 38.7 µM; 290,000 compounds, 9.2% hits; Vero cells, Shiga toxin protein synthesis inhibition reporter; in the data active = inhibition mostly above about 28%, no sharp cut-off; inactive = mostly below about 43%; note: 0% is about no effect
The depositor's hits bear a star; ? = inconclusive; nt = no result shown; [ ] = remark or other dose. This is a sample that favours compounds with a hit; in the whole collection about 19% have one here. Unless noted, calls come from the whole dose curve; as a rule, active = well fitted curve in the direction sought with a large enough effect; inconclusive = small, poorly fitted or top-dose-only effect, or another doubt; inactive = no such curve, though single readings can be large; an effect the other way counts as inactive or inconclusive.

SMILES | SARS PLpro yeast | AMA1-RON2 inh | CHX counter | Pf growth 48h | Pf growth 96h | Shiga inhibitor
CCN(CC)Cc1nc2c(c(=O)[nH]1)C1(CCCC1)Cc1ccccc1-2 | 7% | 10% | -1 | ? | 12µM* | 26
CCC(C)(C)NC(=O)C(c1cccc(OC)c1OC)N(CCOC)C(=O)CCC(=O)Nc1cc(C)on1 (stereo not given) | 1% | 7% | -1 | 3% | 10µM* | -5
C=CCc1cccc(/C=N/NC(=O)CN2CCN(Cc3ccccc3)CC2)c1O | nt | nt | -6 | nt | nt | -6
COCCN(C(=O)c1snc(C(N)=O)c1N)C(C(=O)NC1CCCCC1)c1ccc(F)cc1 (stereo not given) | 1% | -5% | -1 | -6% | ? | -4
CC1CC(C)CN(c2ccc([N+](=O)[O-])nc2)C1 (stereo not given) | -7% | -4% | 17* | ? | ? | 28
CCN(CC)C(=O)C1=C(C)N(Cc2ccc(C(C)(C)C)cc2)C(=O)C(CC(=O)NC2CC2)C1 (stereo not given) | nt | 2% | nt | nt | nt | nt
Nc1ccc(CCc2ccccn2)cc1 | nt | 25% | nt | nt | nt | nt
COc1ccc(-c2csc(NC(=O)C(CC(=O)O)N3CCOCC3)n2)cc1 (stereo not given) | nt | -8% | -1 | 1.3µM* | 12µM* | -13
Cc1cccc(N2CCN(C(=O)c3ccc4ncsc4c3)CC2)c1C | -1% | -18% | 30* | 26% | nt | 72*
COc1cc(C(=O)Nc2ccc(Cl)c(C(F)(F)F)c2)cc(OC)c1OC | -55% | -7% | 5 | 13µM* | -9% | 9
Cc1ccc(CCNC(=O)c2cccc(N3CCCC3=O)c2)cc1 | -3% | 5% | 22 | 37% | -9% | 66*
O=[N+]([O-])c1ccc2nc(NS(=O)(=O)c3ccc(Cl)cc3)sc2c1 | -1% | -7% | 7 | 1% | -4% | -12
CCCn1c(SCC(=O)NC2CC2)nnc1-c1cccs1 | -5% | -10% | -1 | 13% | -18% | -31
CC(C)C(c1nnnn1C1CCCC1)N1CCCc2ccccc21 (stereo not given) | -32% | -22% | 0 | 13µM* | -15% | 3
COc1ccc(-c2cn(CC[C@@H]3CC[C@H](NC(=O)Cc4ccccn4)[C@@H](CO)O3)nn2)cc1 | nt | 33% | nt | nt | nt | nt
Clc1nccnc1N/N=C/c1ccc(Br)cc1 | -5% | 17% | 40* | 128% | -30% | 40*
COc1ccc(NC(=O)c2ccc(NC(=O)C3CC3)cc2)cc1 | -2% | 14% | -2 | -15% | -2% | 10
COC(=O)c1ccc(C[n+]2ccccc2)cc1 | -7% | -18% | 3 | 11% | -29% | nt
O=C(O)C1CCCCC1C(=O)N1CC=C(c2ccccc2)CC1 (stereo not given) | 1% | 0% | 27* | -21% | -9% | 53*
Cc1ccc(NC(=O)CCNS(=O)(=O)c2cccc3nsnc23)cc1F | -3% | -8% | 0 | 15% | 22% | 3
O=C(CN(C(=O)c1csnn1)c1ccccc1)NCCc1ccccc1 | 11% | 4% | -6 | 0% | 61% | -5
COCCN(C(=S)Nc1ccc(C)cc1)C(C)c1cccnc1 (stereo not given) | 0% | 2% | 10 | ? | -15% | 6
O=C(NCc1ccccc1)c1n[nH]nc1-c1ccccc1O | 1% | 35% | 18* | 51% | 0% | 50
Clc1ccc(Cn2nc(-c3ccccc3)nc2-c2ccccc2)cc1 | -9% | 2% | 7 | 25% | -36% | -5
CCc1ccc(OCC(=O)NC(C)(C)C)cc1 | -4% | -3%[11.6 µM] | 23* | 43% | 45% | 44*
SMILES | SARS PLpro yeast | AMA1-RON2 inh | CHX counter | Pf growth 48h | Pf growth 96h | Shiga inhibitor
CN1CCN(C(=O)C2CC(c3c(F)cccc3Cl)=NO2)CC1 (stereo not given) | -4% | -1% | 10* | 14% | nt | 15
O=C(Cc1ccccc1)NNC(=O)c1ccccc1C(=O)O | 5% | 22% | 15* | 52% | 92% | 27
O=C1NC(=O)N(c2ccc3c(c2)OCO3)C(=O)/C1=C/c1ccc(N2CCCC2)o1 | -21% | -6% | 1 | ? | 1% | -11
CCS(=O)(=O)N1Cc2ccccc2CC1C(=O)NCC12CC3CC(CC(C3)C1)C2 (stereo not given) | -1% | -20% | 4 | 0% | nt | 18
Cc1ccc(NC(=O)CSc2nnc3ccccn23)c(Cl)c1 | nt | -6% | nt | nt | nt | nt
CC(=O)N1CCN(C(=O)c2c(-c3ccccc3)noc2C)CC1 | -3% | 3% | nt | -10% | 7% | nt
CCc1cc(=O)oc2c(C)c(O)c(CN3CCCCC3)cc12 | -2% | 16% | -6 | ? | nt | -10
C=CCN=C(NC#N)SCC(=O)c1cccc(OC)c1 | 4% | -14% | 61* | -6% | -2% | 63*
CCc1ccc(NC(=O)c2cccnc2)cc1 | -4% | -5% | 32* | 210% | 53% | 73*
CCOc1ccc(C(=O)N(CC)CC(=O)Nc2ccc3c(c2)OCCO3)cc1 | 6% | -2% | nt | 250% | 189% | nt
CCOC(=O)c1nn(-c2ccc(Cl)cc2)c2nc(-c3ccc(C)cc3)c(C#N)c(=O)n12 | 5% | 16% | 15 | 9.3µM* | nt | 6
O=C(COC(=O)C12CC3CC(CC(Cl)(C3)C1)C2)NCc1ccco1 | nt | nt | -4 | nt | nt | -9
Clc1ccccc1Nc1nc(-c2cccnc2)cs1 | -6% | -8% | 41* | 19% | 36% | 50*
CCOc1ccccc1NC(=O)NC1CC2CCCC(C1)N2Cc1nnnn1CCc1ccccc1 (stereo not given) | 11% | -7% | -6 | -26% | ? | -26
COc1cc2oc(=O)cc(CN(Cc3ccccc3)Cc3ccccc3)c2cc1Cl | nt | 12% | nt | nt | nt | nt
CCc1ccc(NC(=O)c2cnc(SC)nc2C)cc1 | -2% | 0% | 29* | -6% | ? | 42
COc1cc(/C=N/Nc2snc(SC)c2C#N)ccc1O | -2% | 6% | 27* | 48% | 129% | 34
CC(C)C[C@@H]1NC(=O)[C@H](C(C)C)NC(=O)c2cc([N+](=O)[O-])cc(I)c2NCC[C@@H](C(N)=O)NC1=O | -14% | 4% | -1 | ? | 2.1µM* | 8
CCOC(=O)c1c(C)[nH]c(C)c1S(=O)(=O)N1CCN(c2ccc(F)cc2)CC1 | 3% | -14% | -1 | -6% | 8.3µM* | 12
COc1ccc(C(=O)Nc2ccccn2)cc1 | 4% | -4% | -4 | -2% | 7% | 9
CC(C)CCOc1ccc(C2CC(=O)N(C)C2=O)cc1 (stereo not given) | -1% | 1% | 21* | -3% | 2% | 33
CCOc1ccccc1N1C(=O)c2ccc(S(=O)(=O)c3ccc(C(=O)O)cc3)cc2C1=O | 11% | 20% | -5 | 20% | 0.17µM* | -15
C/C(=N\NC(=O)c1ccc([N+](=O)[O-])c(C)c1)c1ccccc1Cl | -10% | 55% | 28* | 19% | 30% | 57*
